# According to PubChem BioAssay (NCATS):
# Inconclusive results are not listed. Activity calls are given as the source filed them. Unless noted, calls follow the shape of the dose curve; as a rule, active = well fitted curve in the direction sought with a large enough effect; inconclusive = small, poorly fitted or top-dose-only effect, or another doubt; inactive = no such curve, though single readings can be large; an effect the other way counts as inactive or inconclusive.
# What was measured:
# [1] = Quantitative High-Throughput drug screen in 47 multiple myeloma cell lines against the NCATS MIPE library collection: L363_DSMZ cell viability assay (AID 1918984); also: nearly all actives have a fitted effect of over 40% in size; also: potency is read from the fitted curve at half-maximal effect
# In short: (§1)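 MIPE 4.0 approved/investigational drugs; 500 cells/well; 48 h 37 °C humidified 5% CO2; CTG luminescence readout; DMSO = 100%, media = 0% viability.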
# [2] = Quantitative High-Throughput drug screen in 47 multiple myeloma cell lines against the NCATS MIPE library collection: KMS34_JCRB cell viability assay (AID 1918985); also: nearly all actives have a fitted effect of over 40% in size; also: potency is read from the fitted curve at half-maximal effect
# In short: as §1
# [3] = Quantitative High-Throughput drug screen in 47 multiple myeloma cell lines against the NCATS MIPE library collection: OCIMY7_PLB cell viability assay (AID 1918987); also: nearly all actives have a fitted effect of over 65% in size; also: potency is read from the fitted curve at half-maximal effect
# In short: as §1
# [4] = Quantitative High-Throughput drug screen in 47 multiple myeloma cell lines against the NCATS MIPE library collection: OPM1_PLB cell viability assay (AID 1918989); also: nearly all actives have a fitted effect of over 40% in size; also: potency is read from the fitted curve at half-maximal effect
# In short: as §1
# [5] = Quantitative High-Throughput drug screen in 47 multiple myeloma cell lines against the NCATS MIPE library collection: SKMM1_PLB cell viability assay (AID 1919863); details: SKMM1 myeloma viability, CellTiter-Glo ATP, 48 h; viability: stronger effect = lower value; also: nearly all actives have a fitted effect of over 35% in size; also: potency is read from the fitted curve at half-maximal effect
# In short: as §1
# [6] = Quantitative High-Throughput drug screen in 47 multiple myeloma cell lines against the NCATS MIPE library collection: U266_ATCC cell viability assay (AID 1919864); also: nearly all actives have a fitted effect of over 35% in size; also: potency is read from the fitted curve at half-maximal effect
# In short: as §1
# [7] = Quantitative High-Throughput drug screen in 47 multiple myeloma cell lines against the NCATS MIPE library collection: XG1_PLB cell viability assay (AID 1919866); also: nearly all actives have a fitted effect of over 35% in size; also: potency is read from the fitted curve at half-maximal effect
# In short: as §1
# [8] = Quantitative High-Throughput drug screen in 47 multiple myeloma cell lines against the NCATS MIPE library collection: UTMC2_PLB cell viability assay (AID 1919868); details: CellTiter-Glo ATP luminescence, 48 h; viability (% of DMSO control): at 45.8 µM (top of the series) unless noted; also: nearly all actives have a fitted effect of over 55% in size; also: potency is read from the fitted curve at half-maximal effect
# In short: as §1
# [9] = Quantitative High-Throughput drug screen in 47 multiple myeloma cell lines against the NCATS MIPE library collection: PE2_PLB cell viability assay (AID 1919869); also: nearly all actives have a fitted effect of over 35% in size; also: potency is read from the fitted curve at half-maximal effect
# In short: as §1
# [10] = Quantitative High-Throughput drug screen in 47 multiple myeloma cell lines against the NCATS MIPE library collection: PCM6_Riken cell viability assay (AID 1919870); also: nearly all actives have a fitted effect of over 30% in size; also: potency is read from the fitted curve at half-maximal effect
# In short: as §1
# [11] = Quantitative High-Throughput drug screen in 47 multiple myeloma cell lines against the NCATS MIPE library collection: RPMI8226_ATCC cell viability assay (AID 1919871); also: nearly all actives have a fitted effect of over 30% in size; also: potency is read from the fitted curve at half-maximal effect
# In short: as §1
# [12] = Quantitative High-Throughput drug screen in 47 multiple myeloma cell lines against the NCATS MIPE library collection: OPM2_DSMZ cell viability assay (AID 1919872); also: nearly all actives have a fitted effect of over 30% in size; also: potency is read from the fitted curve at half-maximal effect
# In short: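 We plated 500 myeloma cells per well, pinned in MIPE 4.0 compounds, and incubated for 48 hours at 37C. ATP was then quantified with CellTiter-Glo, with DMSO and media-only wells defining 100% and 0%.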
# [13] = Quantitative High-Throughput drug screen in 47 multiple myeloma cell lines against the NCATS MIPE library collection: KMS11_JCRBsus cell viability assay (AID 1919873); also: nearly all actives have a fitted effect of over 50% in size; also: potency is read from the fitted curve at half-maximal effect
# In short: as §1
# [14] = Quantitative High-Throughput drug screen in 47 multiple myeloma cell lines against the NCATS MIPE library collection: KMS28BM_JCRB cell viability assay (AID 1919874); also: nearly all actives have a fitted effect of over 35% in size; also: potency is read from the fitted curve at half-maximal effect
# In short: as §1
# [15] = qHTS drug screen for cell cycle checkpoint inhibitors in PARPi-resistant BRCA-mutant ovarian cancer cell lines. (AID 1963452; calls by dose curve); details: PEO1/OlaR viability, CellTiter-Glo luminescence, 96 h, stronger effect = lower value
# In short: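 PEO1, PEO4 and PEO1/OlaR ovarian cancer cells, 600 per well, exposed 96 h at 37C to a dilution series. Viability read by CellTiter-Glo luminescence, normalized to DMSO and empty wells; activity summarized as Z-AUC.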
# [16] = Quantitative High-Throughput drug screen in 47 multiple myeloma cell lines against the NCATS MIPE library collection: OCIMY5_PLB cell viability assay (AID 1918988); also: potency is read from the fitted curve at half-maximal effect; nearly all actives have a fitted effect of over 65% in size
# In short: as §1
# [17] = Quantitative High-Throughput drug screen in 47 multiple myeloma cell lines against the NCATS MIPE library collection: VP6_DJ cell viability assay (AID 1919867); also: nearly all actives have a fitted effect of over 40% in size; also: potency is read from the fitted curve at half-maximal effect
# In short: as §1
# [18] = Quantitative High-Throughput drug screen in 47 multiple myeloma cell lines against the NCATS MIPE library collection: XG6_PLB cell viability assay (AID 1919865); also: nearly all actives have a fitted effect of over 40% in size; also: potency is read from the fitted curve at half-maximal effect
# In short: as §1
# [19] = qHTS for identification of novel therapeutic agents for treatment of microphthalmiaassociated transcription factor (MiT) renal cell carcinoma (RCC) (AID 1963991); details: CellTiter-Glo, 48 h, stronger effect = lower value;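 also: curves scaled with 100% = DMSO viability and 0% = empty wells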
# In short: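 UOK109/UOK124/UOK145 (TFE3 fusions, three partners); 500 cells/well; MIPE v4.0, 1912 cpds, 11 conc.; 48 h, 37 C; CellTiter-Glo, 15 min RT; lum. Norm.: DMSO 100%, empty 0%.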
# [20] = qHTS profiling for inhibitors of Plasmodium falciparum proliferation (AID 504749); also: potency is read from the fitted curve at half-maximal effect;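 as to activity, negative = inhibition: 0% = DMSO vehicle and full inhibition = artemisinin control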; as to all read-outs here: nearly all actives have a fitted effect of over 60% in size; details: P. falciparum in erythrocytes, SYBR Green DNA, 72 h; for activity, negative = inhibition: at 28.7 µM (top of the series)
# In short: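 Parasite proliferation within erythrocytes, 72 h exposure. Endpoint: SYBR Green I fluorescence after overnight lysis at room temperature. Controls: 0.29 uM artemisinin, DMSO.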
# [21] = measured here: PEO1 parental Z-AUC
smiles,measurement,setting,value
CC(C)c1cc(-c2n[nH]c(=O)n2-c2ccc3c(ccn3C)c2)c(O)cc1O,Potency,[1],11.8 nM (active)
same,Potency,[2],26.4 nM (active)
same,Potency,[3],0.0118 µM (active)
same,Potency,[4],0.0296 µM (active)
same,Potency,[5],0.0743 µM (active)
same,Potency,[6],0.0372 µM (active)
same,Potency,[7],0.0296 µM (active)
same,Potency,[8],0.0526 µM (active)
same,Potency,[9],0.0372 µM (active)
same,Potency,[10],0.0235 µM (active)
same,Potency,[11],0.0372 µM (active)
same,Potency,[12],0.0418 µM (active)
same,Potency,[13],0.0166 µM (active)
same,Potency,[14],0.0418 µM (active)
same,Z-AUC,[15],-0.89 (inactive)
same,Z-AUC,[15]; [21],-1.07
same,Z-AUC,[15]; measured here: PEO4 Z-AUC,0.105
CNC(=O)c1ccc(-c2cnc3ncc(Cc4ccc5ncccc5c4)n3n2)cc1F,Potency,[1],inactive
same,Potency,[2],inactive
same,Potency,[16],23.5 µM (active)
same,Potency,[4],inactive
same,viability,[5],133% (inactive)
same,Potency,[6],inactive
same,Potency,[17],inactive
same,Potency,[11],inactive
same,Potency,[12],inactive
same,Potency,[13],inactive
same,Potency,[14],inactive
same,Z-AUC,[15],-0.273 (inactive)
same,Z-AUC,[15]; [21],1.03
same,Z-AUC,[15]; measured here: PEO4 Z-AUC,0.0538
COc1cc(C(C)C)c2c(c1)S(=O)(=O)N(COc1cc(=O)n3cccc(OCCN4CCCCC4)c3n1)C2=O,Potency,[1],18700 nM (active)
same,Potency,[3],11.8 µM (active)
same,Potency,[4],23.5 µM (active)
same,Potency,[18],0.833 µM (active)
same,Potency,[7],2.09 µM (active)
same,Potency,[17],16.6 µM (active)
same,Potency,[8],26.4 µM (active)
same,Potency,[9],18.7 µM (active)
same,Potency,[10],18.7 µM (active)
same,Potency,[11],inactive
same,Potency,[12],inactive
same,Z-AUC,[15],1.15 (inactive)
same,Z-AUC,[15]; [21],1.06
same,Z-AUC,[15]; measured here: PEO4 Z-AUC,0.892
CC(C)c1ccccc1Cc1cc(C(=O)Nc2ccc(S(=O)(=O)c3ccccc3C(C)(C)C)cc2)c(O)c(O)c1O,Potency,[1],inactive
same,Potency,[3],4.69 µM (active)
same,Potency,[16],4.69 µM (active)
same,Potency,[5],13.2 µM (active)
same,Potency,[6],13.2 µM (active)
same,Potency,[7],3.72 µM (active)
same,Potency,[17],5.26 µM (active)
same,Potency,[8],4.69 µM (active)
same,Potency,[9],5.26 µM (active)
same,Potency,[10],7.43 µM (active)
same,Potency,[13],5.26 µM (active)
same,Potency,[14],10.5 µM (active)
same,Z-AUC,[15],0.413 (inactive)
same,Z-AUC,[15]; [21],0.393
same,Z-AUC,[15]; measured here: PEO4 Z-AUC,0.535
Cc1cc(Nc2ncnc3ccc(-c4ccc(CNCCS(C)(=O)=O)o4)cc23)ccc1Oc1ccn2ncnc2c1,Potency,[1],372 nM (active)
same,Potency,[3],9.35 µM (active)
same,Potency,[16],16.6 µM (active)
same,Potency,[4],5.9 µM (active)
same,Potency,[5],26.4 µM (active)
same,Potency,[18],1.66 µM (active)
same,Potency,[7],6.62 µM (active)
same,Potency,[17],1.48 µM (active)
same,Potency,[8],6.62 µM (active)
same,Potency,[9],3.32 µM (active)
same,Potency,[10],16.6 µM (active)
same,Potency,[11],26.4 µM (active)
same,Potency,[12],20.9 µM (active)
same,Potency,[13],5.9 µM (active)
same,Potency,[14],16.6 µM (active)
same,Z-AUC,[15],0.841 (inactive)
same,Z-AUC,[15]; [21],0.912
same,Z-AUC,[15]; measured here: PEO4 Z-AUC,0.782
Cc1nc2ccc(CN(C)c3ccc(C(=O)N[C@@H](CCC(=O)O)C(=O)O)s3)cc2c(=O)[nH]1,Potency,[1],1480 nM (active)
same,Potency,[3],inactive
same,Potency,[16],5.26 µM (active)
same,Potency,[4],0.469 µM (active)
same,Potency,[6],11.8 µM (active)
same,Potency,[7],0.235 µM (active)
same,Potency,[17],inactive
same,Potency,[8],1.66 µM (active)
same,Potency,[9],inactive
same,Potency,[11],inactive
same,Potency,[13],0.0093 µM (active)
same,Potency,[14],inactive
same,Z-AUC,[15],-1.54 (inactive)
same,Z-AUC,[15]; [21],-1.34
same,Z-AUC,[15]; measured here: PEO4 Z-AUC,-0.15
O=C(NCCS(=O)(=O)c1ccc(C(F)(F)F)cn1)c1ccc(Cl)cc1,Potency,[1],inactive
same,Potency,[2],inactive
same,Potency,[4],inactive
same,viability,[5],128% (inactive)
same,Potency,[6],inactive
same,Potency,[7],inactive
same,Potency,[8],inactive
same,Potency,[9],inactive
same,Potency,[10],inactive
same,Potency,[13],inactive
same,Potency,[14],inactive
same,Z-AUC,[15],0.591 (inactive)
same,Z-AUC,[15]; [21],0.415
same,Z-AUC,[15]; measured here: PEO4 Z-AUC,0.479
same,z-score,"[19]; TFE3-RCC UOK109 viability, measured here: UOK109 Z-AUC",-0.45
same,z-score,"[19]; TFE3-RCC viability, measured here: UOK124 Z-AUC",0.348
same,z-score,"[19]; TFE3-RCC viability, measured here: UOK145 Z-AUC",0.45
COc1ccc(C=Cc2cc(OC)c(OC)c(OC)c2)cc1O,Potency,[1],inactive
same,Potency,[2],inactive
same,Potency,[3],inactive
same,Potency,[4],inactive
same,viability,[5],34.9% (inactive)
same,Potency,[6],inactive
same,Potency,[18],inactive
same,Potency,[7],inactive
same,Potency,[17],inactive
same,Potency,[8],inactive
same,Potency,[9],inactive
same,Potency,[10],inactive
same,Potency,[12],inactive
same,Potency,[13],inactive
same,Potency,[14],inactive
CC=CC1=C(C(=O)O)N2C(=O)[C@H](NC(=O)[C@H](N)c3ccc(O)cc3)[C@@H]2SC1,Potency,[1],inactive
same,Potency,[2],inactive
same,Potency,[3],26.4 µM (active)
same,viability,[5],117% (inactive)
same,Potency,[18],inactive
same,Potency,[7],inactive
same,Potency,[17],2.96 µM (active)
same,Potency,[9],inactive
same,Potency,[10],inactive
same,Potency,[11],inactive
same,Potency,[13],inactive
same,Potency,[14],inactive
same,"activity, negative = inhibition",[20]; parasite line A,-3.61% (inactive)
same,"activity, negative = inhibition",[20]; parasite line B,-5.72% (inactive)
Cc1cn(-c2cc(NC(=O)c3ccc(C)c(Nc4nccc(-c5cccnc5)n4)c3)cc(C(F)(F)F)c2)cn1,Potency,[1],inactive
same,Potency,[3],inactive
same,Potency,[16],13.2 µM (active)
same,Potency,[4],inactive
same,Potency,[5],26.4 µM (active)
same,Potency,[6],inactive
same,Potency,[7],inactive
same,Potency,[17],inactive
same,Potency,[10],inactive
same,Potency,[12],14.8 µM (active)
same,Potency,[13],5.26 µM (active)
same,Potency,[14],inactive
same,Z-AUC,[15],0.642 (inactive)
same,Z-AUC,[15]; [21],0.692
same,Z-AUC,[15]; measured here: PEO4 Z-AUC,0.0156
COC(=O)C1=C(C)NC(C)=C(C(=O)OCCN2CCN(C(c3ccccc3)c3ccccc3)CC2)C1c1cccc([N+](=O)[O-])c1 (configuration not stated),Potency,[1],inactive
same,Potency,[3],inactive
same,Potency,[4],inactive
same,viability,[5],126% (inactive)
same,Potency,[18],2.64 µM (active)
same,Potency,[7],inactive
same,Potency,[17],4.18 µM (active)
same,Potency,[9],inactive
same,Potency,[10],inactive
same,Potency,[11],inactive
same,Potency,[12],inactive
same,Potency,[13],inactive
same,Potency,[14],inactive
same,Z-AUC,[15],-0.27 (inactive)
same,Z-AUC,[15]; [21],-0.345
same,Z-AUC,[15]; measured here: PEO4 Z-AUC,0.196
same,Potency,[20]; parasite line A,3.16 µM (active)
same,Potency,[20]; parasite line B,3.98 µM (active)
